Source: PubChem BioAssay (Tox21)
Results filed as inconclusive are left out. Calls of active or inactive are those of the source. Unless noted, calls follow the shape of the full dose curve.

Tests used:
[1] = qHTS assay to identify small molecule agonists of the peroxisome proliferator-activated receptor delta (PPARd) signaling pathway - cell viability counter screen (AID 743211; active = well fitted curve in the direction sought with a large enough effect in the repeat runs; an effect the other way counts as inactive or inconclusive; also: % is scaled to controls: 0 for no effect and ±100 for the full control effect; nearly all actives have a fitted effect of over 55% in size)
Procedure, shortened: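 Viability of GeneBLAzer PPARd UAS-bla HEK293H cells was assessed after 17 h compound incubation at 37C, using CellTiter-Glo reagent added after the reporter read and luminescence recorded 30 min later.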

[2] = qHTS assay to identify small molecule antagonists of the peroxisome proliferator-activated receptor delta (PPARd) signaling pathway - cell viability counter screen (AID 743213; active = well fitted curve in the direction sought with a large enough effect in the repeat runs; an effect the other way counts as inactive or inconclusive; also: % is scaled to controls: 0 for no effect and ±100 for the full control effect; nearly all actives have a fitted effect of over 50% in size)
Procedure, shortened: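 PPARd-bla HEK293H cells (3000/well) got compound plus 300 nM L165041 agonist for 17 h at 37 C. Viability in the same wells came from CellTiter-Glo luminescence after 30 min at room temperature.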

[3] = molecular target: Bile acid receptor (Homo sapiens) (UniProt Q96RI1); experiment: qHTS assay to identify small molecule antagonists of the farnesoid-X-receptor (FXR) signaling pathway (AID 743217; active = well fitted inhibition curve with a large enough effect in the signal ratio in the repeat runs, not every such curve was filed as active; the % refers to the signal ratio; also: % is scaled to controls: 0 for no effect and ±100 for the full control effect)
Bile acid receptor (Homo sapiens), sequence (Q96RI1 whole entry, looked up): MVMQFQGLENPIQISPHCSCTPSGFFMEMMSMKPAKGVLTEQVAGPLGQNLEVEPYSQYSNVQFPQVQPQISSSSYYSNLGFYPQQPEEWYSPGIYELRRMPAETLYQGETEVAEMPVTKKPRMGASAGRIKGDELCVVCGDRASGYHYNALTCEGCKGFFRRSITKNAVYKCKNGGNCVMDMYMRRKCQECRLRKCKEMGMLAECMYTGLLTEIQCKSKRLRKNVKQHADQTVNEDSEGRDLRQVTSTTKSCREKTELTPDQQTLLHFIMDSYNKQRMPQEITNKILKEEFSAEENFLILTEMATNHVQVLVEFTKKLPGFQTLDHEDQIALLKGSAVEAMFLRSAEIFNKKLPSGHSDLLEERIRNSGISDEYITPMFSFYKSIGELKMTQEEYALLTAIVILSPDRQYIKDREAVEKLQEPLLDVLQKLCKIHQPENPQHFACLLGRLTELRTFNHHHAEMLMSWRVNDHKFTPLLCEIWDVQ
Procedure, shortened: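 Antagonist mode: chenodeoxycholic acid at 50 uM final stimulates a UAS-driven beta-lactamase reporter in HEK 293T FXR-bla cells during 16 h, 37C compound exposure. Read-out is FRET substrate fluorescence after 2 h at room temperature.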

[4] = qHTS assay to identify small molecule agonists of the farnesoid-X-receptor (FXR) signaling pathway - cell viability counter screen (AID 743218; active = well fitted curve in the direction sought with a large enough effect in the repeat runs; an effect the other way counts as inactive or inconclusive; also: % is scaled to controls: 0 for no effect and ±100 for the full control effect; nearly all actives have a fitted effect of over 45% in size)
Procedure, shortened: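 Viability counter screen in the same wells: CellTiter-Glo luminescence, 30 min room-temperature incubation, measured after the beta-lactamase read. Cells were GeneBLAzer FXR-UAS-bla HEK 293T, compound-treated 16 h at 37C.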

[5] = molecular target: Bile acid receptor (Homo sapiens) (UniProt Q96RI1); experiment: qHTS assay to identify small molecule agonists of the farnesoid-X-receptor (FXR) signaling pathway (AID 743220; active = well fitted activation curve with a large enough effect in the signal ratio in the repeat runs, not every such curve was filed as active; the % refers to the signal ratio; also: % is scaled to controls: 0 for no effect and ±100 for the full control effect)
Procedure, shortened: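 FXR-UAS-bla HEK 293T cells carrying a UAS-driven beta-lactamase reporter were plated for 5 h at 37C/5% CO2, then exposed to DMSO-dissolved Tox21 10K compounds for 16 h at 37C. A LiveBLAzer B/G FRET substrate was loaded for 2 h at room temperature before fluorescence reading.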

[6] = qHTS assay to identify small molecule antagonists of the farnesoid-X-receptor (FXR) signaling pathway - cell viability counter screen (AID 743221; active = well fitted cell-killing curve with a large enough effect in the repeat runs, not every such curve was filed as active; also: % is scaled to controls: 0 for no effect and ±100 for the full control effect; nearly all actives have a fitted effect of over 50% in size)
Procedure, shortened: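 Quantitative HTS of the Tox21 10K library run in parallel with the beta-lactamase reporter read. HEK 293T cells carrying a UAS-driven bla reporter got compound and 50 uM CDCA (final) for 16 h; ATP-based luminescence followed.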

[7] = molecular target: Vitamin D3 receptor (Homo sapiens) (UniProt P11473); experiment: qHTS assay to identify small molecule agonists of the vitamin D receptor (VDR) signaling pathway (AID 743222); also: % is scaled to controls: 0 for no effect and ±100 for the full control effect
Vitamin D3 receptor (Homo sapiens), sequence (P11473 whole entry, looked up): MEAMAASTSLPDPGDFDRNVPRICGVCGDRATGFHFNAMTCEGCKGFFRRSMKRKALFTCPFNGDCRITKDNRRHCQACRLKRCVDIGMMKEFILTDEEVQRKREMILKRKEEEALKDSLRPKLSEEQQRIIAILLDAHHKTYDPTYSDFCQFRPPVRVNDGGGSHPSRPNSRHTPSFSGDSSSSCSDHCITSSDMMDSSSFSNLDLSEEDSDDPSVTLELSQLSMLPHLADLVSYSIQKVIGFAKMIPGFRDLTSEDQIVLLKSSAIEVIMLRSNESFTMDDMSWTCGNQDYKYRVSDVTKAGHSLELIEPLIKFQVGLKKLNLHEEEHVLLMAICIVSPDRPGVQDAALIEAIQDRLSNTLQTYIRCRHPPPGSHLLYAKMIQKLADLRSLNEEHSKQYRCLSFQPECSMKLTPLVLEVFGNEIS
Procedure, shortened: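 Agonist mode, beta-lactamase reporter: fluorescence from LiveBLAzer B/G FRET substrate (2 h, room temperature) read after 16 h compound treatment at 37 C of VDR-bla cells, which were pre-incubated 4 h after seeding.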

[8] = molecular target: Vitamin D3 receptor (Homo sapiens) (UniProt P11473); experiment: qHTS assay to identify small molecule antagonists of the vitamin D receptor (VDR) signaling pathway (AID 743223; active = well fitted inhibition curve with a large enough effect in the signal ratio in the repeat runs, not every such curve was filed as active; the % refers to the signal ratio; also: % is scaled to controls: 0 for no effect and ±100 for the full control effect)
Procedure, shortened: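 Fluorescence from LiveBLAzer B/G FRET substrate, read after 2 h at room temperature, reflects beta-lactamase reporter activity in VDR-bla cells treated 16 h at 37C with compounds and agonist 1alpha,25-dihydroxyvitamin D3 (3 nM final).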

[9] = qHTS assay to identify small molecule agonists of the vitamin D receptor (VDR) signaling pathway - cell viability counter screen (AID 743224; active = well fitted curve in the direction sought with a large enough effect in the repeat runs; an effect the other way counts as inactive or inconclusive; also: series mostly up to about 63 µM; % is scaled to controls: 0 for no effect and ±100 for the full control effect; nearly all actives have a fitted effect of over 50% in size)
Procedure, shortened: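 Counter screen run in the same wells as the VDR-bla reporter assay: CellTiter-Glo luminescence, 30 min at room temperature, after 16 h compound treatment at 37C of cells pre-plated for 4 h.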

[10] = qHTS assay to identify small molecule antagonists of the vitamin D receptor (VDR) signaling pathway - cell viability counter screen (AID 743225; active = well fitted curve in the direction sought with a large enough effect in the repeat runs; an effect the other way counts as inactive or inconclusive; also: % is scaled to controls: 0 for no effect and ±100 for the full control effect; nearly all actives have a fitted effect of over 50% in size)
Procedure, shortened: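 Cells (VDR-UAS-bla HEK 293T) are plated, rested 4 h at 37C, dosed with compound and 3 nM final 1-alpha,25-dihydroxy vitamin D3, and incubated 16 h. Viability is taken from CellTiter-Glo luminescence in the reporter wells.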

[11] = qHTS assay to identify small molecule agonists of the NFkB signaling pathway - cell viability counter screen (AID 1159515); also: series mostly up to about 61 µM; % is scaled to controls: 0 for no effect and ±100 for the full control effect; nearly all actives have a fitted effect of over 55% in size
Procedure, shortened: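 Read by CellTiter-Glo luminescence (30 min, room temperature) in the wells also used for the beta-lactamase FRET read. ME-180 NFkB-bla cells at 2,000 per well were plated overnight, then exposed to compound for 5 hr at 37 C.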

[12] = qHTS assay to identify small molecule agonists of the endoplasmic reticulum stress response signaling pathway - cell viability counter screen (AID 1159517)
Procedure, shortened: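 In parallel with the ESRE reporter read, cytotoxicity was scored by CellTiter-Glo luminescence (30 min, room temperature) on HeLa ESRE-bla cells dosed for 5 hr.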

[13] = qHTS assay to identify small molecule antagonists of the retinoid-related orphan receptor gamma (ROR-gamma) signaling pathway - cell viability counter screen (AID 1159520; active = well fitted curve in the direction sought with a large enough effect in the repeat runs; an effect the other way counts as inactive or inconclusive)
Procedure, shortened: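 Tet-on ROR gamma CHO cells were given compounds for 2 hr, then doxycycline hyclate at 1 uM final, and incubated 16 hr at 37 C. Viability was measured as ATP content by CellTiter-Glo luminescence.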

[14] = molecular target: Nuclear receptor ROR-gamma (Homo sapiens) (UniProt P51449); experiment: qHTS assay to identify small molecule antagonists of the retinoid-related orphan receptor gamma (ROR-gamma) signaling pathway (AID 1159521; active = well fitted curve in the direction sought with a large enough effect in the repeat runs; an effect the other way counts as inactive or inconclusive)
Procedure, shortened: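 RORγ antagonism is scored from reduced reporter luminescence in Tet-on CHO cells. Induction used 1 uM final doxycycline hyclate for 16 h at 37 C, following a 2 h compound exposure.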

[15] = qHTS assay to identify small molecule agonists of the AP-1 signaling pathway (AID 1159526); also: % is scaled to controls: 0 for no effect and ±100 for the full control effect
[16] = molecular target: Retinoic acid receptor RXR-alpha (Homo sapiens) (UniProt P19793); experiment: qHTS assay to identify small molecule agonists of the RXR signaling pathway (AID 1159527); also: nearly all actives have a fitted effect of over 35% in size; also: potency is read from the fitted curve at half-maximal effect
Retinoic acid receptor RXR-alpha (Homo sapiens), sequence (P19793 whole entry, looked up): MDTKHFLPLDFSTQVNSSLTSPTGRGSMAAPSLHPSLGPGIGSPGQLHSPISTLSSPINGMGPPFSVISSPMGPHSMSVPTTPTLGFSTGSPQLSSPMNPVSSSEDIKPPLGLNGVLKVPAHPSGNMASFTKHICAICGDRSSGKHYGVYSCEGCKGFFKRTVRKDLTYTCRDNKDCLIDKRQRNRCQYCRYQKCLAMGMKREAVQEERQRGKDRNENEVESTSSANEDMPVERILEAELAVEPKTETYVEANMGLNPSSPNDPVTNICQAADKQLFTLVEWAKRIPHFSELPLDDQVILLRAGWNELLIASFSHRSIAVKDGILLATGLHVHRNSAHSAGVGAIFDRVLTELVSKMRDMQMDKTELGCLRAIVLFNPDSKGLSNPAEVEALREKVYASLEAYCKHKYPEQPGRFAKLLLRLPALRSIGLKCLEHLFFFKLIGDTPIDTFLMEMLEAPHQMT
Procedure, shortened: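 qHTS of the Tox21 10K library in GeneBLAzer RXR-alpha HEK 293T cells carrying a beta-lactamase reporter […]; 16 hr treatment, 9-cis retinoic acid as agonist control, FRET read-out.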

[17] = molecular target: Peroxisome proliferator-activated receptor delta (Homo sapiens) (UniProt Q03181); experiment: qHTS assay to identify small molecule agonists of the peroxisome proliferator-activated receptor delta (PPARd) signaling pathway (AID 743212); also: % is scaled to controls: 0 for no effect and ±100 for the full control effect
Peroxisome proliferator-activated receptor delta (Homo sapiens), sequence (Q03181 whole entry, looked up): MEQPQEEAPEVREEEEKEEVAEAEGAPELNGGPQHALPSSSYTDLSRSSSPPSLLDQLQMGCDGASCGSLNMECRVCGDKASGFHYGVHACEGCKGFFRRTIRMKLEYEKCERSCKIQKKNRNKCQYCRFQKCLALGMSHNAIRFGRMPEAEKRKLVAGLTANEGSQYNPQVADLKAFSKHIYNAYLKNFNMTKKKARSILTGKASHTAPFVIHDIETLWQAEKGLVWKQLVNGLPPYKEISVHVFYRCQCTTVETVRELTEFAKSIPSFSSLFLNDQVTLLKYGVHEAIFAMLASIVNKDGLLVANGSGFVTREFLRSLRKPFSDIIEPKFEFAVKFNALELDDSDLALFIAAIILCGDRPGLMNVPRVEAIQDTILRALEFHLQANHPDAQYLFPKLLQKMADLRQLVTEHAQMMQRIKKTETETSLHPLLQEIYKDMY
Procedure, shortened: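 Tox21 library screened in GeneBLAzer PPARd UAS-bla HEK293H cells. After compound treatment at 37 C, a FRET-based beta-lactamase substrate was applied for 2 h and fluorescence recorded.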

[18] = molecular target: Peroxisome proliferator-activated receptor delta (Homo sapiens) (UniProt Q03181); experiment: qHTS assay to identify small molecule antagonists of the peroxisome proliferator-activated receptor delta (PPARd) signaling pathway (AID 743215; active = well fitted inhibition curve with a large enough effect in the signal ratio in the repeat runs, not every such curve was filed as active; the % refers to the signal ratio)
Procedure, shortened: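 Agonist L165041 (300 nM final) added with compound to PPARd-bla HEK293H UAS-bla reporter cells; 17 h incubation at 37 C. Read-out: LiveBLAzer FRET substrate, 2 h at room temperature, fluorescence intensity.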

[19] = qHTS assay to identify small molecule agonists of the AP-1 signaling pathway - cell viability counter screen (AID 1159525); also: nearly all actives have a fitted effect of over 55% in size
Procedure, shortened: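 Same-well cytotoxicity counter screen of the Tox21 10K library in ME-180 cells. The readout is ATP-dependent luminescence after 5 h compound treatment. Data are normalised to DMSO and tetra n-octyl ammonium bromide controls.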

COCc1nnc(-c2ccc[n+]([O-])c2)n1-c1c(Cl)c(Cl)cc2[nH]c(=O)c(=O)[nH]c12
inactive: outcome [1] | outcome [2] | outcome [3] | outcome [4] | outcome [5] | outcome [6] | outcome [7] | outcome [8] | outcome [9] | outcome [10] | outcome [11] | outcome [12] | outcome [13] | outcome [14] | Potency [15] | Potency [16]

C/C=C(\C)C(=O)OC/C=C(\C)CCC=C(C)C
inactive: outcome [1] | outcome [17] | outcome [18] | outcome [4] | outcome [6] | outcome [8] | outcome [9] | outcome [10] | outcome [11] | outcome [12] | outcome [13] | outcome [14] | outcome [19] | Potency [15]
active: Potency [16] 21.9 µM

C/C=C(\C)C=O
inactive: outcome [1] | outcome [17] | outcome [2] | outcome [18] | outcome [3] | outcome [4] | outcome [5] | outcome [6] | outcome [7] | outcome [8] | outcome [11] | outcome [12] | outcome [14] | outcome [19] | Potency [15] | Potency [16]

C=CC(C)(CCC=C(C)C)OC(=O)C(C)C (stereo unspecified)
inactive: outcome [1] | outcome [17] | outcome [2] | outcome [18] | outcome [4] | outcome [6] | outcome [7] | outcome [8] | outcome [11] | outcome [12] | outcome [13] | outcome [14] | outcome [19] | Potency [15] | Potency [16]

CCCCC(CC)COC(=O)CC#N (stereo unspecified)
inactive: outcome [1] | outcome [2] | outcome [3] | outcome [4] | outcome [5] | outcome [6] | outcome [8] | outcome [9] | outcome [10] | outcome [11] | outcome [12] | outcome [13] | outcome [14] | outcome [19] | Potency [15] | Potency [16]

CC(C)(C)C(=O)NCCCC(=O)O
inactive: outcome [1] | outcome [17] | outcome [2] | outcome [18] | outcome [4] | outcome [6] | outcome [7] | outcome [8] | outcome [9] | outcome [10] | outcome [11] | outcome [12] | outcome [13] | outcome [14] | outcome [19] | Potency [15] | Potency [16]

CCOC(=O)CC
inactive: outcome [17] | outcome [18] | outcome [3] | outcome [5] | outcome [6] | outcome [9] | outcome [11] | outcome [12] | outcome [13] | outcome [14] | Potency [15] | Potency [16]

C[C@@H]1NC(=O)[C@@H](N)CNC(=O)[C@H](C2CCNC(N)=N2)NC(=O)/C(=C/NC(N)=O)NC(=O)[C@H](CNC(=O)C[C@@H](N)CCCN)NC1=O (stereo partly specified)
inactive: activation [17] 1.73% [at 0.55 µM] | viability change, negative = cytotoxic [2] 5.77% [at 0.575 µM] | ratio activity, negative = inhibition [18] 1.43% [at 0.575 µM] | viability change, negative = cytotoxic [4] -0.66% [at 0.55 µM] | activity change, negative = cytotoxicity [6] 2.18% [at 0.55 µM] | activity change, negative = inhibition [8] 8.64% [at 0.628 µM] | activity change, negative = cytotoxicity [9] -2.65% [at 0.55 µM] | viability change, negative = cytotoxic [10] 3.48% [at 0.628 µM] | activity, negative = cytotoxic [11] 1.55% [at 0.628 µM] | activity, negative = cytotoxicity [13] 1.69% [at 0.349 µM] | activity change, negative = inhibition [14] 9.3% [at 0.35 µM] | viability change, negative = cytotoxic [19] 0.985% [at 0.29 µM] | activation [15] -1.11% [at 0.29 µM] | activation [16] 5.99% [at 0.29 µM]
